Results as given in PubChem BioAssay.
“And” between values parts separate entries of the source, which are not always exact repeats. Equal values may be shown once. For part of these data: Measured potencies and affinities stand elsewhere. The source holds several records for some structures; these can differ, active in one and inactive in another. The source made the active and inactive calls.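 The calls were made as follows, unless noted: active = thallium flux through the channel raised or lowered by more than 3 SD from vehicle-only wells, actives on both sides; inactive = the rest.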

Assays:
[1] = polyglutamine-triggered caspase-3 activation inhibitors, cell-based (AID 1583); conditions: polyglutamine-induced caspase-3 activation, cell assay; stronger effect = higher value;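 tested at 10 µM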
[2] = suppressors of polyQ aggregation in yeast, 75Q-TubU reporter (AID 1593); conditions: Yeast 75Q polyglutamine aggregation reporter
[3] = rescue of polyQ-huntingtin neuronal dysfunction in worms, whole organism, C. elegans mechanosensory neurons, N-terminal huntingtin (AID 1599); conditions: touch response, stronger effect = higher value
[4] = inhibitors of mitochondrial cytochrome c release, biochemical, purified mitochondria (AID 1603); conditions: stronger effect = lower value;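 also: mouse liver mitochondria challenged with calcium chloride; signal normalized to the plate average as 100%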
[5] = inhibitors of polyQ protein aggregation (AID 1604); conditions: polyglutamine-induced protein aggregation inhibition assay; stronger effect = higher value; tested at 2.5 µM
[6] = enhancers of glutamate uptake in motor neurons, MN-1 cell line (AID 1612); conditions: MN-1 motor neuron cells, stronger effect = higher value;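 also: tested at 1 µM final; 0% = mean of DMSO vehicle wells on each plate; positive means more glutamate uptake than control and negative means less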
[7] = suppressors of polyglutamine aggregation in yeast, 75Q-TubH (AID 1616); conditions: S. cerevisiae 75Q-TubH polyglutamine aggregation suppression; stronger effect = higher value
[8] = hESC survival regulators, cell-based (AID 493140; call rule not given here;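 also: cells exposed to compounds for four days before counting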); conditions: human embryonic stem cell survival screen; stronger effect = higher value
[9] = modulation of C. elegans fzo-1 (AID 1259413; call rule not given here;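 also: fzo-1 mutant C. elegans worms in liquid wells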); conditions: C. elegans fzo-1 modulator screen, mean read-out; stronger effect = higher value
[10] = viability rescue of complex I mutant cybrids, primary screen, cell-based, galactose medium, ATP luminescence (AID 1645843;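 active = z-score of at least 1.8 in each of two replicates, scored against plate mean and spread of sample wells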;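 also: positive z means more ATP and so rescue of galactose-driven cybrid death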); conditions: complex I mutant cybrid cells, 72 h, stronger effect = higher value
F380Y/beta1 = assay: modulators of BK channel variants, profiling panel, selectivity assay, cell-based, U2OS BacMam, thallium flux, beta subunits (AID 1259406); conditions: at 30 µM;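 also: initial slope of Thallos dye fluorescence rise after thallium is added; log ratio against the mean of 0.3% DMSO vehicle wells on the same plate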
F380Y/beta2Delta = assay: as above; conditions: at 30 µM
F380Y/beta4 = assay: as above; conditions: at 30 µM
[11] = target: Calcium-activated potassium channel subunit alpha-1 (Homo sapiens) + Leucine-rich repeat-containing protein 26 (Homo sapiens) (UniProt Q12791+Q2I0M4); assay: as above; conditions: F380Y/Slo1WT/gamma1, at 30 µM
R275C = assay: as above; conditions: at 30 µM
R275C/beta1 = assay: as above; conditions: at 30 µM
R275C/beta2Delta = assay: as above; conditions: at 30 µM
R275C/beta4 = assay: as above; conditions: at 30 µM
R275C/Slo1WT/beta2 = assay: as above; conditions: at 30 µM
[12] = system: Neuropilin-2 / VEGF-C interaction (human); assay: inhibitors of NRP2–VEGF-C binding, biochemical, microplate binding format, z-score (AID 743281; call rule not given here); conditions: microplate NRP2/VEGF-C binding assay; stronger effect = lower value

Sequence of Calcium-activated potassium channel subunit alpha-1 (Homo sapiens) + Leucine-rich repeat-containing protein 26 (Homo sapiens) (Q2I0M4 whole entry, looked up, one chain of several): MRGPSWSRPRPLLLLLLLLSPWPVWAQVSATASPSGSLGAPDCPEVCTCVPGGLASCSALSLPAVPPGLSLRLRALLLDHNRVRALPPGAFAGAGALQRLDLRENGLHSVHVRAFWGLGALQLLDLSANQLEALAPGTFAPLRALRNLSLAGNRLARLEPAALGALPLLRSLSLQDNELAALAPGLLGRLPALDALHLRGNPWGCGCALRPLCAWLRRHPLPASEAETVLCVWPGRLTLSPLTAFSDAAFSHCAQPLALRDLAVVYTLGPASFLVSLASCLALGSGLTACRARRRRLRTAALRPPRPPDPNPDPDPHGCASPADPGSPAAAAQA

SMILES | inhibition [1] | score [2] | rescue above control [3] | cytochrome c release ratio [4] | inhibition of aggregation [5] | glutamate uptake change [6] | aggregation suppression score [7] | survival [8] | mean signal [9] | z-score [10] | log fold change Tl+ flux (F380Y/beta1) | log fold change Tl+ flux (F380Y/beta2Delta) | log fold change Tl+ flux (F380Y/beta4) | log fold change Tl+ flux [11] | log fold change Tl+ flux (R275C) | log fold change Tl+ flux (R275C/beta1) | log fold change Tl+ flux (R275C/beta2Delta) | log fold change Tl+ flux (R275C/beta4) | log fold change Tl+ flux (R275C/Slo1WT/beta2) | z-score [12]
c1ccc2c(CC3=NCCN3)cccc2c1 | 16.4% | 1.41 | -1.7 | 1.14 | 79.6% | -6.49% | 1.49 | 12.7 (inactive) | 245 (inactive) | 0.47 (inactive) and 0.505 (inactive) | 0.0282 (inactive) | -0.014 (inactive) | 0.0394 (inactive) | 0.0291 (inactive) | -0.0401 (inactive) | -0.0378 (inactive) | 0.00508 (inactive) | -0.0196 (inactive) | -0.0172 (inactive) | 
CC(C)Oc1ccc2c(=O)c(-c3ccccc3)coc2c1 |  |  |  |  |  |  |  |  | 191 (inactive) | -0.74 (inactive) | -0.0734 (inactive) | -0.052 (inactive) | -0.0682 (inactive) | -0.0126 (inactive) | -0.0788 (inactive) | -0.122 (active) | -0.0975 (active) | -0.0145 (inactive) | 0.013 (inactive) | 0.0143 (inactive)
CC(C)(C)NC[C@H](O)COc1nsnc1N1CCOCC1 |  |  |  |  |  |  |  | 4.17 (inactive) | 275 (inactive) | 0.57 (inactive) and -0.2 (inactive) and 0.33 (inactive) | -0.0365 (inactive) | 0.019 (inactive) | 0.0021 (inactive) | 0.00124 (inactive) | -0.000858 (inactive) | -0.0605 (inactive) | -0.0488 (inactive) | -0.0714 (inactive) | -0.0819 (inactive) | 
Cc1ccc(O)c([C@H](CCN(C(C)C)C(C)C)c2ccccc2)c1 |  |  |  |  |  |  |  |  | 219 (inactive) |  | 0.0975 (active) | 0.0454 (inactive) | 0.136 (active) | 0.0595 (inactive) | -0.0487 (inactive) | 0.03 (inactive) | 0.0798 (inactive) | 0.0668 (inactive) | 0.0213 (inactive) | -0.0447 (inactive)
CC(COc1ccccc1)NC(C)C(O)c1ccc(O)cc1 (configuration not stated) |  |  |  |  |  |  |  | 10.8 (inactive) | 247 (inactive) | 0.74 (inactive) | 0.0456 (inactive) | 0.0627 (inactive) | 0.0762 (inactive) | -0.0341 (inactive) | 0.0486 (inactive) | 0.000959 (inactive) | 0.0577 (inactive) | 0.0625 (inactive) | 0.0192 (inactive) | 
CCCN(CCC)S(=O)(=O)c1ccc(C(=O)O)cc1 | 2.2% | 0.68 | 9.13 | 1.07 | 52.4% | -14.7% | 0.579 | 6.25 (inactive) | 252 (inactive) | 0.145 (inactive) | -0.02 (inactive) | -0.000486 (inactive) | -0.0299 (inactive) | 0.021 (inactive) | -0.00526 (inactive) | -0.0021 (inactive) | -0.000317 (inactive) | -0.0261 (inactive) | 0.0366 (inactive) | 
C#C[C@]1(O)CC[C@H]2[C@@H]3CCC4=CC(=O)CC[C@@H]4[C@H]3CC[C@@]21CC |  |  |  |  |  |  |  | 3.67 (inactive) |  | 0.335 (inactive) | 0.149 (active) | 0.00649 (inactive) | -0.00261 (inactive) | 0.0485 (inactive) | -0.0255 (inactive) | 0.00999 (inactive) | -0.0278 (inactive) | -0.0556 (inactive) | -0.0344 (inactive) | 
CC(=O)OCC(=O)[C@@]1(O)CC[C@H]2[C@@H]3CCC4=CC(=O)CC[C@]4(C)[C@H]3C(=O)C[C@@]21C |  |  |  |  |  |  |  |  |  | 0.82 (inactive) and 2.46 (active) | 0.0066 (inactive) | -0.0255 (inactive) | -0.0455 (inactive) | -0.0083 (inactive) | 0.0275 (inactive) | -0.0466 (inactive) | -0.00407 (inactive) | -0.00976 (inactive) | 0.0162 (inactive) | 
NC(N)=NC(=O)c1nc(Cl)c(N)nc1N | 17.4% | 0.64 | -10.9 | 1.1 | 27.6% | -1.52% | 1.02 | 8.17 (inactive) | 212 (inactive) |  |  | -0.0347 (inactive) |  | 0.0238 (inactive) | -0.0162 (inactive) | 0.0417 (inactive) | -0.00743 (inactive) |  |  | -0.147 (inactive)
CCOC(=O)C1=C(COCCN)NC(C)=C(C(=O)OC)C1c1ccccc1Cl (configuration not stated) |  |  |  |  |  |  |  |  | 214 (inactive) | -0.815 (inactive) and -0.625 (inactive) and 0.7 (inactive) |  |  |  |  |  |  |  |  |  | -0.363 (inactive)
CC(=O)OCC(=O)[C@@]1(O)CC[C@H]2[C@@H]3CCC4=CC(=O)C=C[C@]4(C)[C@H]3[C@@H](O)C[C@@]21C |  |  |  |  |  |  |  |  |  | 0.085 (inactive) | 0.0202 (inactive) | -0.0297 (inactive) | 0.0608 (inactive) | 0.072 (inactive) | -0.0254 (inactive) | 0.0604 (inactive) | 0.0146 (inactive) | 0.0243 (inactive) | 0.0458 (inactive) | 
Nc1nc2ccc(OC(F)(F)F)cc2s1 |  |  |  |  |  |  |  | 22.5 (inactive) | 260 (inactive) |  |  |  |  |  |  |  |  |  |  | 1.45 (inactive)
CNCCCC12CCC(c3ccccc31)c1ccccc12 | -14.8% | 1.5 | 28.8 | 1.86 | 26.4% | 22.4% | 1.14 | 0.833 (inactive) | 255 (inactive) |  |  | 0.203 (active) |  | 0.0351 (inactive) | 0.0254 (inactive) | 0.285 (active) | 0.217 (active) |  |  | -0.344 (inactive)
CC(=O)S[C@@H]1CC2=CC(=O)CC[C@]2(C)[C@H]2CC[C@@]3(C)[C@@H](CC[C@@]34CCC(=O)O4)[C@H]12 |  |  |  |  |  |  |  | 17.9 (inactive) |  | -0.25 (inactive) and 0.65 (inactive) | 0.0461 (inactive) | -0.0301 (inactive) | -0.0243 (inactive) | 0.0238 (inactive) | 0.0437 (inactive) | 0.0449 (inactive) | 0.0485 (inactive) | 0.0567 (inactive) | 0.0564 (inactive) | 
CC1(C)O[C@@H]2C[C@H]3[C@@H]4C[C@H](F)C5=CC(=O)C=C[C@]5(C)[C@H]4[C@@H](O)C[C@]3(C)[C@]2(C(=O)CO)O1 |  |  |  |  |  |  |  | 3 (inactive) |  | -1.48 (inactive) | 0.017 (inactive) | -0.0212 (inactive) | -0.0612 (inactive) | -0.0123 (inactive) | 0.00271 (inactive) | -0.0113 (inactive) | -0.0208 (inactive) | 0.0291 (inactive) | 0.0322 (inactive) | 
CCCCc1oc2ccccc2c1C(=O)c1cc(I)c(OCCN(CC)CC)c(I)c1 | 18.6% | -1.49 | 0.17 | 0.79 | 28.8% | 11.2% | -0.303 | 3.5 (inactive) | 244 (inactive) | -1.52 (inactive) and -1.44 (inactive) and -1.87 (inactive) |  |  |  |  |  |  |  |  |  | -0.442 (inactive)
CCn1cc(C(=O)O)c(=O)c2cc(F)c(N3CCNCC3)cc21 | -2.25% | 0.92 | 3.5 | 0.95 | 52.4% | -6.97% | 1.19 | 20.2 (inactive) | 207 (inactive) | 0.67 (inactive) |  |  |  |  |  |  |  |  |  | 
CCN(CC)C(=S)SSC(=S)N(CC)CC |  |  |  |  |  |  |  | 16.9 (inactive) | 249 (inactive) | -1.35 (inactive) and -1.44 (inactive) and -2.44 (inactive) |  | 0.0251 (inactive) |  | 0.093 (active) | 0.00507 (inactive) | 0.145 (active) | 0.0247 (inactive) |  |  | -0.138 (inactive)
O=C(c1ccccc1)c1ccc2n1CCC2C(=O)O (configuration not stated) | 1.05% | 1.22 | -3.9 | 1.43 | 60.8% | 14.7% | 1.2 | 2.17 (inactive) | 231 (inactive) | 0.335 (inactive) and 1.09 (inactive) and 0.445 (inactive) |  |  |  |  |  |  |  |  |  | -0.0903 (inactive)
C[C@@H]1C[C@H]2[C@@H]3CCC4=CC(=O)C=C[C@]4(C)[C@@]3(F)[C@@H](O)C[C@]2(C)[C@@]1(O)C(=O)CO |  |  |  |  |  |  |  |  |  | 0.135 (inactive) and 0.555 (inactive) | 0.0534 (inactive) | -0.01 (inactive) | -0.000275 (inactive) | 0.0359 (inactive) | 0.0247 (inactive) | 0.0605 (inactive) | 0.000117 (inactive) | 0.0627 (inactive) | 0.0456 (inactive) | 
CC(=O)O[C@]1(C(C)=O)CC[C@H]2[C@@H]3C=C(C)C4=CC(=O)CC[C@]4(C)[C@H]3CC[C@@]21C |  |  |  |  |  |  |  | 3.08 (inactive) |  | 0.025 (inactive) | 0.018 (inactive) | 0.0101 (inactive) | -0.0433 (inactive) | -0.00133 (inactive) | -0.0376 (inactive) | 0.00523 (inactive) | -0.00852 (inactive) | -0.0116 (inactive) | 0.0254 (inactive) | 
CN1CCN(CCCN2c3ccccc3Sc3ccc(C(F)(F)F)cc32)CC1 | -8.73% | 1.12 | 0 | 2.01 | 65.5% | 16.2% | 1.63 | 1.83 (inactive) | 265 (inactive) | -1.38 (inactive) and -1.44 (inactive) and -1.35 (inactive) |  | 0.0861 (active) |  | 0.0472 (inactive) | -0.157 (active) | 0.287 (active) | -0.0448 (inactive) |  |  | 0.311 (inactive)
